Experimental data as given in PubChem BioAssay (NCI).
Where “and” joins values, the source holds several entries; their conditions need not be identical. Equal values may be shown once. The panel holds about 83,000 compounds, 20% with a hit somewhere; the sample as a whole holds those more often.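 How to read the values: 0–100, growth inhibition (40 = 60% inhibited); 0, no net growth; -100 to 0, cell death (-40 = 40% of starting cells died; -100 = all dead).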 Calls of active or inactive are those of the source. How the source made its calls: active means growth percent below 10; inactive means the rest.

Tests used:
Test in all cases: NCI-60 one-dose screen, 48 h (100 = growth as untreated, 0 = no growth, -100 = all killed)
Details in all cases: 10 µM unless noted
[1] = test system: HCT-15 colon
[2] = test system: HT29 colon
[3] = test system: SNB-75 CNS
[4] = test system: SNB-19 CNS
[5] = test system: U251 CNS
[6] = test system: PC-3 prostate
[7] = test system: SK-MEL-5 melanoma
[8] = test system: UACC-62 melanoma
[9] = test system: LOX IMVI melanoma
[10] = test system: SK-MEL-28 melanoma

Measured: growth

O=C1C=C(Nc2ccccc2)c2ncccc2C1=O
active: [1] -68.7% | [2] -37% | [3] -97.1% | [4] -92.8% | [5] -97.9% | [6] -17.7% | [7] -97.8% | [8] -92.3% | [9] -77.7% | [10] -81.3%

c1ccc(Cc2cccc[n+]2C(c2ccccc2)c2ccccc2)cc1
inactive: [1] 93.1% | [2] 31.8% | [3] 50.8% | [4] 58.1% | [5] 42.5% | [6] 35.8% | [7] 14.5% | [8] 37.7% | [9] 58.2% | [10] 41.6%

O=C1CCc2c(sc3[nH]c(=S)n(Cc4ccc(Cl)cc4)c(=O)c23)C1
inactive: [2] 14.5% | [4] 19.8% | [10] 19.6%
active: [1] -13.5% | [3] 3.19% | [5] 5.03% | [6] 3.57% | [7] -81.1% | [8] 0.777% | [9] 2.41%

COc1ccc(C(CC(=O)c2ccc3c(c2)OCO3)C(=O)O)cc1OC (stereo not given)
inactive: [1] 122% and 109% | [2] 103% and 96.3% | [3] 110% and 88.3% | [4] 110% and 97.6% | [5] 102% | [6] 87.4% and 105% | [7] 108% and 102% | [8] 111% and 112% | [9] 95.6% and 98.4% | [10] 122% and 106%

CC[C@H](C)[C@H](NC(=O)[C@H](CCCCN)NC(=O)[C@H](CCCCN)NC(=O)[C@@H](NC(=O)[C@@H](NC(=O)[C@@H](N)Cc1cnc[nH]1)[C@@H](C)CC)[C@@H](C)CC)C(=O)N[C@@H](CCCNC(=N)N)C(=O)N[C@H](C(=O)N[C@@H](Cc1c[nH]c2ccccc12)C(=O)N[C@@H](Cc1ccc(O)cc1)C(=O)N[C@@H](CCCNC(=N)N)C(=O)N[C@@H](CCCCN)C(=O)N[C@@H](C)C(=O)N[C@@H](Cc1c[nH]c2ccccc12)C(=O)N[C@@H](Cc1cnc[nH]1)C(=O)N[C@H](C(=O)N[C@@H](CC(C)C)C(=O)NCC(=O)N[C@@H](CCCCN)C(=O)N[C@H](C(N)=O)C(C)C)C(C)C)[C@@H](C)O
inactive: [1] 21.4% | [2] 60.4% | [3] 72.7% | [4] 58.6% | [5] 20.2% | [6] 67.1% | [7] 13.2% | [9] 70.5% | [10] 18.9%
active: [8] -56.3%

NCCOCCOc1ccccc1
inactive: [1] 104% | [2] 97.6% | [3] 106% | [4] 106% | [5] 96.1% | [6] 90.5% | [7] 114% | [8] 102% | [9] 102% | [10] 107%

C=C1CC[C@@H]2[C@](C)(COC(C)=O)[C@H](OC(C)=O)CC[C@@]2(C)[C@@H]1CC(Nc1ccc(S(=O)(=O)Nc2nccs2)cc1)C1=CCOC1=O (stereo not given in full)
inactive: [3] 28.3% | [4] 49.1% | [6] 21.8% | [7] 31.4% | [8] 21.2%
active: [1] -39.2% | [2] -42.7% | [5] 4.21% | [9] -88.3% | [10] -16.3%

COc1cc(-c2[nH]ncc2Nc2ccc(Cl)cc2)cc(OC)c1OC
inactive: [1] 59.7% | [2] 74.2% | [3] 59.8% | [4] 74.2% | [5] 68.9% | [6] 59.9% | [7] 43.6% | [8] 40% | [9] 55.8% | [10] 82.1%

C=C(CNCCO)[C@@H]1CC[C@]2(CO)CC[C@]3(C)[C@H](CC[C@@H]4[C@@]5(C)CCC(NCCc6ccc(O)cc6)C(C)(C)[C@@H]5CC[C@]43C)[C@@H]12 (stereo not given in full)
active: [1] -88.4% | [2] -68.7% | [3] -97.8% | [4] -72.9% | [5] -92.7% | [6] -43.4% | [7] -95.3% | [8] -81.5% | [9] -89.8% | [10] -94.1%

CCn1cc(C(=O)NN=C2CCCC2)c(=O)c2ccc(C)nc21
inactive: [1] 96.6% | [2] 96.9% | [3] 86.1% | [4] 96.6% | [5] 96.5% | [6] 85.6% | [7] 92.8% | [8] 78.6% | [9] 98.1% | [10] 90.9%

COc1ccc(CN2CCc3c(Cl)nc(N)nc3C2=O)c(OC)c1
inactive: [4] 33.9% [100 µM] | [6] 12% [100 µM]
active: [1] -36.7% [100 µM] | [2] -4.88% [100 µM] | [3] 4.5% [100 µM] | [5] 4.76% [100 µM] | [7] -55.7% [100 µM] | [8] -24.5% [100 µM] | [9] -29.7% [100 µM] | [10] -56.1% [100 µM]

Cc1nc2sc(C(=O)Nc3cccc(Cl)c3C)c(N)c2cc1C(O)c1ccccc1 (stereo not given)
inactive: [1] 12.3% | [2] 11.8% | [3] 59.3% | [4] 34.7% | [6] 19.6% | [8] 21.4% | [9] 20.5% | [10] 53.9%
active: [5] 9.59% | [7] -37.5%

CCOC(=O)c1cnn(-c2ccc(S(N)(=O)=O)cc2)c1N
inactive: [1] 108% | [2] 102% | [3] 78.1% | [4] 100% | [5] 103% | [6] 103% | [7] 113% | [8] 97.5% | [9] 96.9% | [10] 106%

CN1CCN(CCCN2c3ccccc3Sc3ccc(Cl)cc32)CC1
-18.1% (active) and 67.7% (inactive): [10]
inactive: [1] 68.8% and 80.8% | [2] 25.2% and 35.9% | [3] 45.2% and 57.4% | [4] 89.7% and 91.4% | [5] 54.6% and 68% | [6] 56.2% and 53.6% | [7] 17.6% and 62.1% | [8] 33.1% | [9] 54.4% and 71.8%

COc1cc(F)c(/C=C/c2cc(/C=C/c3cc(OC)c(OC)cc3F)n(-c3cc(F)cc(F)c3)n2)cc1OC
active: [5] -1.48% | [10] -28.1%
inactive: [1] 11.5% | [2] 22.9% | [3] 105% | [4] 56.7% | [6] 10.4% | [7] 23.6% | [8] 26.8% | [9] 18.6%

CCN(c1cc(-c2ccc(CN3CCC(/C=C/S(=O)(=O)c4ccccc4)CC3)cc2)cc(C(=O)NCc2c(C)cc(C)[nH]c2=O)c1C)C1CCOCC1
inactive: [1] 54.8% | [2] 21.2% | [3] 37.5% | [4] 80.1% | [5] 66.9% | [6] 53.7% | [7] 71.9% | [8] 76.6% | [9] 68.9% | [10] 97.9%

COc1cc(NS(=O)(=O)C(C)C)cc(-c2cc(-c3ccc(N4CCNCC4)cc3)cnc2N)c1
inactive: [1] 112% | [2] 31.9% | [3] 53.7% | [4] 94.2% | [5] 77.1% | [6] 72% | [7] 102% | [8] 110% | [9] 67.3% | [10] 107%

CCN(CC)CCOc1ccccc1C
inactive: [1] 107% | [2] 101% | [3] 98.6% | [4] 104% | [5] 108% | [6] 97.3% | [7] 102% | [8] 101% | [9] 104% | [10] 98.3%

CONC1=Nc2cc(NC(N)=NCc3ccccc3)c(N(C)C3CCCCC3)cc2OC1
inactive: [1] 101% | [2] 29.5% | [3] 40.9% | [4] 68.8% | [5] 53.1% | [6] 51.1% | [7] 74.9% | [8] 70.1% | [9] 50.2% | [10] 87.9%

Cc1ccc2nc3ccccc3c(NCc3ccc(Cl)cc3)c2c1
active: [2] 5.35% | [9] -57.1%
inactive: [1] 14.5% | [3] 66.5% | [4] 50.3% | [5] 25.1% | [6] 39.1% | [7] 54% | [8] 74% | [10] 75.5%

O=C(/C=C/c1ccc(Cl)s1)c1ccc(Cl)s1
inactive: [1] 88.2% and 90.7% | [2] 74.5% and 94% | [3] 106% and 102% | [4] 94.6% and 99.5% | [5] 92.8% and 93.3% | [6] 92.6% and 105% | [7] 96% and 96.6% | [8] 94.7% and 99.6% | [9] 78.8% and 87.8% | [10] 103% and 112%

CN(C)CCCn1c2nc(=O)[nH]c(=O)c-2nc2cc(Cl)c(Cl)cc21
inactive: [1] 87% | [2] 20.9% | [3] 99.9% | [4] 100% | [5] 55.2% | [6] 60.2% | [7] 78.3% | [8] 97.9% | [9] 41.2% | [10] 106%

Cn1c(=O)c2c(nc(Nc3cc(=O)[nH]c(=O)[nH]3)n2Cc2ccccc2)n(C)c1=O
inactive: [1] 98.3% | [4] 96.9% | [5] 12.2% | [6] 92.2% | [7] 98.1% | [8] 88.3% | [9] 92.3% | [10] 101%
active: [2] -4.46% | [3] -21%
